Common to all, as to type: functional
Assay [1] concerns Plasmodium falciparum. Description: GSK_TCMDC: Inhibition of Plasmodium falciparum 3D7 in whole red blood cells, using parasite LDH activity as an index of growth. Test compounds present at 2uM.
Assay [2] deals with Plasmodium falciparum. Description: GSK_TCMDC: Inhibition of Plasmodium falciparum Dd2 in whole red blood cells, using parasite LDH activity as an index of growth. Test compounds present at 2uM.
In another assay the test system is HepG2. The assay is described as follows: GSK_TCMDC: Percent inhibition of human HepG2 cell line. Test compounds present at 10uM.

This note sets out measurements from ChEMBL document CHEMBL1157539, “Thousands of chemical starting points for antimalarial lead identification” (Nature, 2010).

Broadly, the Inhibition is the relative decrease from the control value, in per cent. The low end stands for a response near the control, the high end for a response far below the control. Regarding `CNCCNCc1ccc(-c2ccc(-c3nc4cc(F)ccc4[nH]3)cc2)cc1.O=C(O)C(F)(F)F`, the values for the Inhibition in the assay with Plasmodium falciparum [1], in the assay on Plasmodium falciparum [2] and in the assay with HepG2 were 98%, 97% and 30%, respectively.

In the case of `O=C(O)C(F)(F)F.Oc1ccc(CCNc2nc(NCc3ccccc3-c3ccc(F)cc3)nc(N3CCNCC3)n2)cc1`, the Inhibition in the assay on Plasmodium falciparum [1] stood at 92%; with Plasmodium falciparum [2] it was 24%; with HepG2 it was 15%.

On to `O=C(NCCCCN1CCC(c2ccc3c(c2OCC(O)c2ccc(Cl)cc2)CCCC3)CC1)c1ccc(-c2ccc(C(F)(F)F)cc2)cc1` (stereo unspecified), for which the values for the Inhibition with Plasmodium falciparum [1], with Plasmodium falciparum [2] and in the assay on HepG2 were 89%, 67% and 100%, respectively.

Consider `O=C(Nc1ccccc1)N(Cc1ccc(-c2ccc(CNCc3ccc4c(c3)OCO4)cc2)cc1)C1CCN(Cc2ccccc2)CC1.O=C(O)C(F)(F)F`, for which the Inhibition with Plasmodium falciparum [1] worked out at 98%; in the assay with Plasmodium falciparum [2] it was 41%; with HepG2, 21%.

As to `Cl.N=C(NCCc1ccc(Cl)c(Cl)c1)c1ccc2ccccc2c1`, the Inhibition is reported as 100% in the assay on Plasmodium falciparum [1], 29% in the assay on Plasmodium falciparum [2] and 60% with HepG2.

In the case of `Cc1cccc2nc(-c3ccc(-c4cccc(CN5CC(C)OC(C)C5)c4)s3)[nH]c12.O=C(O)C(F)(F)F` (stereo unspecified), the Inhibition in the assay with Plasmodium falciparum [1] was found to be 98%; in the assay with Plasmodium falciparum [2] it was 79%; with HepG2, 6%.

Turning to `COc1ccc2nccc([C@@H](O)CN3CCC(NCc4nc5c(C#N)cccc5[nH]4)CC3)c2c1.O=C(O)C(=O)O`, the Inhibition is given as 96% with Plasmodium falciparum [1], 9% in the assay with Plasmodium falciparum [2] and 0% in the assay with HepG2.

Turning to `O=C(CCc1cccc(O)c1)NCC(NCCCNc1cc(=O)c2ccccc2[nH]1)c1cc(Br)cc(Br)c1` (stereo unspecified), the Inhibition in the assay on Plasmodium falciparum [1] is listed as 86%; with Plasmodium falciparum [2], 37%; in the assay on HepG2 it was 0%.

For `COc1ccc2nccc([C@@H](O)CN3CCC(NCc4cc5ccccc5[nH]4)CC3)c2n1.O=C(O)C(=O)O`, the results for the Inhibition in the assay with Plasmodium falciparum [1], in the assay with Plasmodium falciparum [2] and in the assay on HepG2 were 100%, 55% and 17%, respectively.

Turning to `O=C(NCc1ccccc1)c1ncn(CCCN2CCC(N3CCCC3)CC2)c1-c1ccc(Cl)c(Cl)c1.O=CO`, the results for the Inhibition in the assay with Plasmodium falciparum [1], in the assay with Plasmodium falciparum [2] and with HepG2 were 89%, 36% and 8%, respectively.

`N#Cc1cccc(C(=O)Nc2cccc(-c3ccc(CN4CCCC4)cc3)c2)c1.O=C(O)C(F)(F)F`: the results for the Inhibition in the assay on Plasmodium falciparum [1], in the assay on Plasmodium falciparum [2] and in the assay on HepG2 were 98%, 42% and 11%, respectively.

On to `CN1CCc2cc(NC(=O)c3cc4ccccc4s3)cc(-c3ccccc3)c2CC1.Cl`, for which the Inhibition in the assay on Plasmodium falciparum [1] was 91%; with Plasmodium falciparum [2], 11%; with HepG2 it was 20%.

Consider `O=C(Nc1ccccc1)Nc1cccc(-c2nn3c(OCC4CCCCN4)cccc3c2-c2ccncc2)c1` (stereo unspecified), for which the figures for the Inhibition with Plasmodium falciparum [1], in the assay on Plasmodium falciparum [2] and in the assay with HepG2 were 97%, 82% and 9%, respectively.

As to `Cc1cc(C(=O)NC2CCN(CC3(c4ccccc4)CCCCC3)CC2)on1`, the values for the Inhibition in the assay on Plasmodium falciparum [1], with Plasmodium falciparum [2] and in the assay on HepG2 were 97%, 95% and 0%, respectively.

With `Clc1ncnc2scc(-c3ccc(Br)cc3)c12`, the Inhibition in the assay on Plasmodium falciparum [1] came out at 95%; in the assay with Plasmodium falciparum [2], 96%; with HepG2, 0%.

Regarding `N=C(N)NCCN(Cc1ccccc1)c1ccccc1`, the values for the Inhibition in the assay on Plasmodium falciparum [1], in the assay on Plasmodium falciparum [2] and with HepG2 were 100%, 98% and 8%, respectively.

Regarding `O=C(/C=C/c1ccc(Cl)c(Cl)c1)NCCCCCN1CCC(C(=O)Nc2ccc3c(c2)OCO3)CC1`, the Inhibition with Plasmodium falciparum [1] turned out to be 92%; in the assay on Plasmodium falciparum [2] it was 0%; in the assay on HepG2, 18%.

As to `Cc1noc(C)c1-c1ccc2c(Nc3ccccc3N3CCOCC3)c(C(=O)NCc3ccccc3)cnc2c1.Cl`, the Inhibition came out at 91% in the assay on Plasmodium falciparum [1], 6% in the assay with Plasmodium falciparum [2] and 23% in the assay with HepG2.

Regarding `COC(=O)c1ccc(OCC(O)CO)cc1O` (stereo unspecified), the results for the Inhibition with Plasmodium falciparum [1], in the assay on Plasmodium falciparum [2] and with HepG2 were 100%, 23% and 4%, respectively.

For the molecule `COc1ccc2nccc([C@@H](O)CN3CCC(NCc4ccc5c(c4)NC(=O)C(C)(C)O5)CC3)c2c1.O=C(O)C(=O)O`, the Inhibition with Plasmodium falciparum [1] is given as 100%; in the assay with Plasmodium falciparum [2], 70%; with HepG2, 6%.

As to `Fc1ccc2[nH]c(-c3ccc(-c4cccc(CN5CCC(CCN6CCCCC6)CC5)c4)cc3)nc2c1.O=C(O)C(F)(F)F`, the Inhibition in the assay with Plasmodium falciparum [1] is given as 100%; in the assay on Plasmodium falciparum [2] it was 100%; with HepG2, 96%.

Regarding `CC[C@@]1(O)C(=O)OCc2c1cc1n(c2=O)Cc2c-1nc1cc3c(cc1c2CN1CCN(C)CC1)OCCO3.Cl`, the Inhibition is 98% with Plasmodium falciparum [1], 97% in the assay with Plasmodium falciparum [2] and 79% with HepG2.

For the molecule `CCN(CC)/C(=N/C(=N)Nc1ccc(C)cc1)NCCCCCCN/C(=N\C(=N)Nc1ccc(C)cc1)N(CC)CC`, the Inhibition with Plasmodium falciparum [1] was 97%; in the assay with Plasmodium falciparum [2], 98%; with HepG2, 10%.

Regarding `Cc1cccc(C(O)CNc2ccnc(Nc3cccc(-c4csc(C)n4)c3)n2)c1` (stereo unspecified), the Inhibition in the assay on Plasmodium falciparum [1] turned out to be 99%; in the assay on Plasmodium falciparum [2], 88%; with HepG2, 29%.

Regarding `Cc1cccc(-c2cc3cc(Nc4ccnc5cc(-c6nccs6)ccc45)ccc3[nH]2)c1.Cl`, the Inhibition in the assay with Plasmodium falciparum [1] is 100%; in the assay with Plasmodium falciparum [2] it was 100%; with HepG2 it was 0%.

`CC(C)S(=O)(=O)N1CCN(Cc2ccc3c(c2)nc(NC(=O)c2ccsc2)n3C[C@H](O)c2ccccc2)CC1`: the figures for the Inhibition in the assay with Plasmodium falciparum [1], with Plasmodium falciparum [2] and with HepG2 were 91%, 72% and 56%, respectively.

As for `COc1c(C2CCN(CCCCNC(=O)c3cc(-c4ccc(Cl)cc4)sc3C)CC2)ccc2c1CCCC2`, the figures for the Inhibition in the assay with Plasmodium falciparum [1], in the assay with Plasmodium falciparum [2] and in the assay with HepG2 were 100%, 65% and 61%, respectively.
